# Compound activity deposited in PubChem by National Center for Advancing Translational Sciences (NCATS).
# D3 antag: antagonists of human D3 dopamine receptor. D3R cells, DiscoveRx beta-arrestin luminescence, antagonist mode; active compounds read low. P35462. AID 652054. actives 2.5% (n = 360,000). max response, negative = inhibition, %; in the data active means max response below about -50%; inconclusive means no clear call, values can overlap the other calls; further: on the % scale 0 is the no-effect control and ±100 the full control effect
# Target sequence (P35462 whole entry, looked up): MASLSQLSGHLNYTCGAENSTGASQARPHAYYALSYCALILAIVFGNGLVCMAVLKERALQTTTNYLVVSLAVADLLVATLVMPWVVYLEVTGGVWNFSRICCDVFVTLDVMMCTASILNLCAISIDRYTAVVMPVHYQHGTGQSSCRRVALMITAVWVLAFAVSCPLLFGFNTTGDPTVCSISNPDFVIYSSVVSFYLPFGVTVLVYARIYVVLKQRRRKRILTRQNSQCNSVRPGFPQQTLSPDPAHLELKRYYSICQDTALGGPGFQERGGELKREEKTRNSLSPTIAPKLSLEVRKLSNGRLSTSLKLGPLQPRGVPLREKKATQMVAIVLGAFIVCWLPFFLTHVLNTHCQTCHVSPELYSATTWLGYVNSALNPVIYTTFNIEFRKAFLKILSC
#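 Cells plated overnight at 1500 cells/well, then exposed to library compounds with dopamine controls for 90 minutes at 37 degrees C. DiscoveRx reagent added for 30–60 minutes at room temperature; luminescence read, quantitative HTS format.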
# DRD3 agonist: agonists of human D3 dopamine receptor; actives 0.58% (n = 410,000); D3R DiscoveRx beta-arrestin cells, luminescence, 90 min; max activation, %; in the data active means max activation above about 30%; further: 0% is about no effect
#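 Agonist mode: compounds and dopamine controls were applied to plated cells for 90 min at 37 degrees C after an overnight attachment at 1500 cells/well. Luminescent read-out followed 30 - 60 minutes at room temperature with DiscoveRx detection reagent.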
# TSG101-PTAP inh: blocks PTAP/TSG101 interaction to inhibit HIV-1 budding | 340,000 tested, under 10 active | Potency, µM (top dose mostly 115 µM), for the others: at the top dose activity change, negative = inhibition, most hits filed as inhibitors | AID 493005 | Fluorescence polarization, FITC-PTAP peptide / Tsg101 binding | Q99816; active means well fitted inhibition curve with a large enough effect in the main read-out, with a control signal flat, not every such curve was filed as active; inconclusive means small, poorly fitted or top-dose-only effect, or effect the other way, or a change in a side signal; inactive means no such curve, though single readings can be large or run the other way; further: potency means the concentration at half of the fitted maximal effect; % of control where 0% means no effect
#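 Fluorescence anisotropy tracks displacement of a FITC-tagged PTAP peptide (50 nM) from the Tsg101 binding domain (10 uM), following a 20 min room-temperature incubation at pH 7.5.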
# Rango complex inh: Rango-importin beta binding inhibition; Q14974; Rango CFP/YFP FRET sensor + importin beta, 45 min; Potency, µM (series often up to 92.2 µM), inactives show top-dose inhibition of complex formation; actives 0.031% (n = 340,000); AID 540263;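 further: potency means the concentration at half of the fitted maximal effect; 0% = DMSO wells and 100% = buffer wells lacking importin beta; nearly all actives have a fitted effect of over 15% in size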
#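 FRET biosensor Rango (snurportin 1 IBB between N-terminal EYFP and C-terminal Cerulean), 50 nM in PBS/1 mM DTT/0.02% Tween-20/0.1% BSA, preincubated 5 min RT with compound; 0.125 microM importin beta added, 45 min RT, CFP/YFP FRET ratio read.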
# MmCpn inh: blocks the Methanococcus maripaludis chaperonin Mm-Cpn | actives 0.031% (n = 330,000) | Potency, µM (top dose mostly 76.9 µM), inactives show top-dose activity, negative = inhibition, hits mostly inhibitors | AID 504842 | purified Mm-Cpn ATPase, ADP Transcreener TR-FRET; active means well fitted inhibition curve with a large enough effect; inconclusive means small, poorly fitted or top-dose-only effect; further: potency means the concentration at half of the fitted maximal effect; on the % scale 0 is the no-effect control and ±100 the full control effect; nearly all actives have a fitted effect of over 80% in size
#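 Inhibition of chaperonin ATP hydrolysis is measured as reduced ADP production, detected by competitive TR-FRET in which signal falls with ADP. Final enzyme 25 nM and ATP 10 uM, reacted 30 min at 37°C.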
# Rango release inh: inhibitors of RanGTP-induced Rango-importin beta complex dissociation. Potency, µM (highest dose often 46.1 µM), for the others: at the highest dose activity change, negative = inhibition. Biochemical FRET Rango-importin beta, RanGTP-induced dissociation. actives 0.071% (n = 340,000). O95149+P62826. AID 540253; further: potency means the concentration at half of the fitted maximal effect; % of control where 0% means no effect; nearly all actives have a fitted effect of over 45% in size
#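 Compounds preincubate 5 min with complex of recombinant Rango and importin beta in PBS with 1 mM DTT. Ran (0.6 uM) loaded with 2 mM GTP plus 0.2 uM RCC1 starts dissociation; FRET is recorded 45 min later.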
# The depositor's hits bear a star; ? = inconclusive; . = not tested or not shown. Only some compounds are listed: those with a hit (about 2.9% of all), similar ones and a draw of the others. Unless noted, the call rests on the fitted dose curve.
SMILES,D3 antag,DRD3 agonist,TSG101-PTAP inh,Rango complex inh,MmCpn inh,Rango release inh
OC(COc1ccc(CNCc2cccnc2)cc1)CN1CCc2ccccc2C1 (stereo unspecified),-103*,4,-4%,-4%,3%,?
O=C(O)c1ccc(-n2c(-c3ccc(Br)cc3)n[nH]c2=S)cc1,-89*,5,?,1%,-1%,2%
COc1ccc(C2CC(=O)N(CC(=O)Nc3cc(C)ccc3C)c3ccccc3S2)cc1 (stereo unspecified),.,2,.,.,.,.
O=c1cc(-c2ccc(O)cc2)oc2cc(O)c(C3OC(CO)C(O)C(O)C3O)c(O)c12 (stereo unspecified),-64*,-26,-1%,?,.,?
O=C(NCC1CCCO1)C(=O)NCC(c1ccco1)N1CCN(c2ccccc2F)CC1 (stereo unspecified),87,51*,-1%,?,-6%,2%
CCSC1=C(C#N)C(c2ccc(C)o2)CC(=O)N1 (stereo unspecified),1,12,0%,?,-1%,3%
CSc1nc(-c2ccccc2)nc(N2CCN(C)CC2)c1C(C)=O,-55*,-23,-1%,-6%,0%,?
COc1ccc(C2CC(c3ccccc3)=NN2C(=S)Nc2ccccc2)cc1 (stereo unspecified),?,2,-2%,?,50µM*,-9%
CC1(C)N=C(c2ccccc2)C(=O)N1,14,10,-2%,0%,1%,11%
Cc1cc(C(=O)C(=O)Nc2nnc(C(C)C)s2)c(C)n1-c1ccccc1,.,-13,.,.,.,.
COc1cccc(CNC(=O)Nc2cc(C(=O)NCc3cccc(F)c3)ccc2N2CCCC2)c1,.,-5,.,.,.,.
CN(Cc1ccccc1)C(=O)c1cccc(NC(=O)Cc2ccc(NC(=O)C3CCN(C(=O)CCc4ccccc4)CC3)cc2)c1,44,78*,3%,-1%,.,7%
CCC(=O)O[C@@H]1CC(=O)O[C@H](C)C/C=C/C=C/[C@H](O)[C@H](C)C[C@H](CC=O)[C@H](O[C@@H]2O[C@H](C)[C@@H](O[C@H]3C[C@@](C)(O)[C@@H](OC(=O)CC)[C@H](C)O3)[C@H](N(C)C)[C@H]2O)[C@H]1OC,.,7,.,.,.,.
CCOC(=O)c1ccccc1NC(=O)N(Cc1ccc(C)cc1)Cc1cccn1-c1nnc(N2CCCC2=O)s1,.,-6,.,.,.,.
COc1cccc(/C=N/Nc2ncnc3scc(-c4ccccc4)c23)c1OC,42,36*,-10%,-3%,-1%,-9%
O=C(Nc1cccc(Cl)c1)NC1CC2CCC(C1)N2Cc1cccs1 (stereo unspecified),-98*,0,-1%,-1%,0%,2%
CCOCCCNCc1cc(Br)ccc1OCc1ccccc1,-26,-25,1%,-1%,0%,-12%
CCOC(=O)C1CCCN(CCC(=O)Nc2c(C(=O)OC)[nH]c3cc(OC)ccc23)C1 (stereo unspecified),0,5,-3%,1%,0%,3%
COc1cc(OC)c(OC)cc1CNC1CCCCCC1,-23,-12,-5%,-2%,-5%,24%
CCOc1ccc(NC(=O)c2cn3c4c(ccc(Cl)c4c2=O)OC(C)C3)cc1 (stereo unspecified),.,-9,.,.,.,.
O=C(NCCCOc1cccc(CN2CCCCC2)c1)c1ccc(Cl)c(Cl)c1,-98*,-38,-1%,-2%,0%,5%
Cc1nn(-c2ccccc2)c(Cl)c1C(=O)NCC1CCCO1 (stereo unspecified),0,6,-3%,0%,-1%,18%
COc1cc(CN2CCCC(C)C2)ccc1OCc1ccccc1 (stereo unspecified),-62*,-12,-1%,0%,-7%,6%
CC(C)Cn1c(N)c(C(=O)CSc2nc3ccccc3n2C)c(=O)n(C)c1=O,-54*,11,.,3%,-4%,-7%
Cc1ccc(Cl)cc1N1CCN(C(=O)Cn2ncc3c([nH]c4ccccc43)c2=O)CC1,.,2,.,.,.,.
SMILES,D3 antag,DRD3 agonist,TSG101-PTAP inh,Rango complex inh,MmCpn inh,Rango release inh
COc1ccc(CCC(=O)NCc2nc3cccnc3n2Cc2ccc(OC)cc2)cc1,.,-9,.,.,.,.
CC(C)Oc1cccc(C(=O)NC(=S)Nc2ccc(Cl)c(C(=O)O)c2)c1,-88*,-1,-6%,-1%,0%,5%
COC(=O)N/N=C/c1ccc(OS(=O)(=O)c2ccc(C)cc2)c(OC)c1,-19,-22,0%,3%,-12%,2%
O=C1CCCc2nc(N3CCCCC3)sc21,-59*,8,-1%,0%,1%,-14%
COc1ccc(OCCCN2CCc3ccccc3C2)cc1,-109*,-19,-3%,2%,0%,11%
O=C(COc1ccccc1O)NCCN1CCOCC1,-1,-15,-12%,-1%,0%,4%
CSCCCN1CCC(n2nccc2NC(=O)CCCc2ccccc2)CC1,-50*,-47,-1%,-1%,0%,?
CCc1sc(Nc2cccc(Cl)c2)nc1-c1cc2cccc(OC)c2oc1=O,.,29,.,.,.,.
CCCCC(=O)Nc1cccc(-c2nc3ccccc3s2)c1,.,6,.,.,.,.
CC(=O)c1ccc(OCC(O)CN2CCc3ccccc3C2)cc1 (stereo unspecified),-84*,-17,1%,-4%,-1%,6%
CCOC(=O)C1=C(CN2CCC(C)CC2)NC(=O)NC1c1ccc(F)cc1 (stereo unspecified),.,2,.,.,.,.
O=C(NCCN1CCC(n2c(=O)[nH]c3ccccc32)CC1)c1ccccc1C(F)(F)F,-77*,-13,.,.,.,.
Cc1cc(N2CCN(C)CC2)nc2ccc(NC(=S)NCCN3CCc4ccccc4C3)cc12,-76*,-20,0%,0%,-3%,-17%
Cc1ccc(CN2CCN(C3CCCC3)C(CCO)C2)s1 (stereo unspecified),-51*,-23,-2%,4%,-2%,9%
